Most compounds without a hit are left out; they make up all but 3.1% or so of the library.
PLK1 PBD inh – qHTS for Inhibitors of PLK1-PDB (polo-like kinase 1 - polo-box domain): Primary Screen. Plk1 PBD binding of FITC phosphopeptide, fluorescence polarization. Serine/threonine-protein kinase PLK1 (Homo sapiens), P53350. 2.8% of 360,000 active. Potency, µM, actives largely listed as inhibitors. AID 720504, 2013; also: series mostly up to about 57 µM; nearly all actives have a fitted effect of over 65% in size
TSHR antagonist – Antagonists of the Thyroid Stimulating Hormone Receptor: HTS campaign; Thyrotropin receptor (Homo sapiens), P16473; TSHR-expressing cells, TSH-stimulated cAMP HTRF, 2 h; hits give low values; activity change, negative = inhibition, % at 11.5 µM; 0.2% of 330,000 active; AID 504810, 2011;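 active = activity change below a set negative limit, meaning inhibition stronger than a set level, cut at about -70% in these data; inconclusive = activity change between two set negative limits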
Target sequence (P16473 whole entry, looked up): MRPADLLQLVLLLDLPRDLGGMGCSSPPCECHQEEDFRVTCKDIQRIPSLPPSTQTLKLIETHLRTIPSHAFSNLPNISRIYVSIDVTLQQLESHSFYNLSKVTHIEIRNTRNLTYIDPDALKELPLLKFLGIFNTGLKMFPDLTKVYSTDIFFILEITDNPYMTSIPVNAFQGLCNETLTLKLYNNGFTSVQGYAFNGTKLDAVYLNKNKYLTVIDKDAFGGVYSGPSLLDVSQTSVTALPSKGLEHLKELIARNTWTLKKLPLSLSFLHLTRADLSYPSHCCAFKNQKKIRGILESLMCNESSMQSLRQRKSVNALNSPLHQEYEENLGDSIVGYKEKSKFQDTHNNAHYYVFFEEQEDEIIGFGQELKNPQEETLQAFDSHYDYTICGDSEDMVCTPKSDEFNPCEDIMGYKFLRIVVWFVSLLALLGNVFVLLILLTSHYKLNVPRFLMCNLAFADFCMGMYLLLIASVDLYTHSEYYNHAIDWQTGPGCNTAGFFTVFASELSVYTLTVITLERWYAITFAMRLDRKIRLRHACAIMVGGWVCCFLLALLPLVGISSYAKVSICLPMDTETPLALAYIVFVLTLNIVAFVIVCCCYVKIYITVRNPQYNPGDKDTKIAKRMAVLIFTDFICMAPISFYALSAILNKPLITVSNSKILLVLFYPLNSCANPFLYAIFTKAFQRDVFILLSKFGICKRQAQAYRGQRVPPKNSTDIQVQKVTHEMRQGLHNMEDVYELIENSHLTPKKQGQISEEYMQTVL
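Antagonism was scored as loss of TSH-driven cAMP in TSHR cells, stimulated with 4nM TSH (EC80) for 2 hours at 37 deg C and detected by homogeneous HTRF competition immunoassay.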
PTAP TSG101 blk – qHTS Assay for Iinhibitors of HIV-1 Budding by Blocking the Interaction of PTAP/TSG101; Tumor susceptibility gene 101 protein (Homo sapiens), Q99816; Fluorescence polarization, FITC-PTAP peptide / Tsg101 binding; Potency, µM (top dose mostly 115 µM), most hits filed as inhibitors; 340,000 tested, under 10 active; AID 493005, 2010; active = well fitted inhibition curve with a large enough effect in the main read-out, with a control signal flat, not every such curve was filed as active; inconclusive = small, poorly fitted or top-dose-only effect, or effect the other way, or a change in a side signal; inactive = no such curve, though single readings can be large or run the other way
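FP read-out: FITC-PTAP peptide, 50 nM final, binding Tsg101 binding domain, 10 uM final; 20 min, r.t.; 10 mM HEPES pH 7.5, 0.15 M NaCl, 0.01% Tween 20, 3 mM EDTA, 0.1 mM TCEP.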
uPA generation – qHTS for Inhibitors of Cell Surface uPA Generation; cell surface uPA generation assay, qHTS; Potency, µM (doses to about 38.3 µM), actives largely listed as inhibitors; 0.31% of 330,000 active; active = well fitted inhibition curve with a large enough effect; inconclusive = small, poorly fitted or top-dose-only effect; inactive = no such curve, though single readings can be large or run the other way; tested in mouse RAW 264.7 cells; also: nearly all actives have a fitted effect of over 55% in size
VDR inh – Inhibitors of the vitamin D receptor (VDR): qHTS. Vitamin D3 receptor (Homo sapiens), P11473. VDR-SRC2-3 peptide fluorescence polarization, 2 h. 0.93% of 400,000 active. Potency, µM, usual class: inhibitors
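Two reagent solutions held at 4 deg C in the dark were dispensed, compounds pinned at 23 nl, and the mixture incubated 2 h at room temperature. Read-out: fluorescence polarization of VDR–SRC2-3 peptide binding.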
A number is an active result; - = inactive; ? = inconclusive; . = not tested or not shown; ! = a repeat was not active. Unless noted, calls follow the shape of the dose curve; as a rule, active = well fitted curve in the direction sought with a large enough effect; inconclusive = small, poorly fitted or top-dose-only effect, or another doubt; inactive = no such curve, though single readings can be large; an effect the other way counts as inactive or inconclusive.

SMILES | PLK1 PBD inh | TSHR antagonist | PTAP TSG101 blk | uPA generation | VDR inh
N#Cc1c(C#N)c(O)c2ccccc2c1O | 13µM | - | ? | - | 28µM
N/C(=N\OC(=O)c1ccc2c(c1)OCO2)c1cccc(Br)c1 | - | - | - | - | -
Oc1c(C(c2ccc(Cl)cc2)N2CCCC2)cc(Cl)c2cccnc12 (centres undefined) | ? | - | - | ? | -
CC[C@H](C)[C@@H](NC(=O)O[C@@H]1C(=O)c2ccc(OC)cc2O[C@H]1c1cccc(C(F)(F)F)c1)C(=O)OC | . | . | . | . | -
COCCN(C(=O)CSc1nnc(C)n1Cc1ccccc1)c1c(N)n(Cc2ccccc2)c(=O)[nH]c1=O | 27µM | - | - | - | -
COc1ccccc1CNCCS(=O)(=O)NN1CCOCC1 | 11µM | - | - | - | -
COc1ccccc1NC(=O)Nc1ccccc1Br | 11.9µM | - | - | - | ?
Cc1ccc2c(c1)-c1c(c(C(=O)N3CCN(c4cc(C)ccc4C)CC3)nn1C)CS2 | . | . | . | . | -
CCN(CC)CCNC(=O)c1ccc(CSc2nc3ccncc3n2Cc2cccc(F)c2)cc1 | . | . | . | . | -
Nc1ccccc1SSc1ccccc1N | 0.6µM | - | - | ? | 10µM
NC(=O)C1=C(c2ccccc2)c2ccccc2C1=O | 4.23µM | . | - | - | 39.8µM
CCOc1ccc(C(=O)CN2C(=O)NC3(CCCc4ccccc43)C2=O)cc1 (centres undefined) | - | . | . | . | .
CCC(=O)C1=C(c2ccc(Cl)cc2)N(C(=O)CC)n2c(C)nnc2S1 | . | . | . | . | -
Cc1ccc(CSC2=CS(=O)(=O)c3ccccc3N2)cc1 | - | - | - | - | -
Cc1nc(NC(=O)c2ccc([N+](=O)[O-])cc2Cl)sc1C(=O)N(C)C | 18.9µM | - | - | - | ?
CC(C)c1ccc(NC(=O)Cn2c(=O)n(CCc3ccccc3)c(=O)c3ccccc32)cc1 | . | . | . | . | -
CCCC(=O)c1ccc(N2CCC(C)CC2)c(F)c1 | 24µM | - | - | - | -
CCn1c(Oc2ccccc2)nc2c1c(=O)n(C)c(=O)n2C | 27µM | - | - | - | ?
O=C(O)CCC(=O)NNC(=O)c1ccc([N+](=O)[O-])cc1 | 23.8µM | - | - | - | ?
COc1ccc(S(=O)(=O)Nc2nnc(Cc3ccc(OC)c(OC)c3)s2)cc1 | 27µM | - | - | - | -
COc1ccc(C(=O)N2CCCCC2CCN2CCCCC2)cc1 (centres undefined) | . | . | . | . | -
O=C(CCc1ccccc1)NNC(=S)NC(=O)c1ccccc1 | 26.7µM | - | - | - | -
COc1ccc(N2CCN(C(=O)c3ccc(F)cc3)CC2)c([N+](=O)[O-])c1 | - | - | - | - | -
CC(C)N(CCCNC(=O)c1ccc(CS(=O)(=O)c2c(Cl)cccc2Cl)o1)Cc1ccccc1 | - | - | - | - | -
O=C(c1ccc2c(c1)N(Cc1ccccc1)C(=O)c1ccccc1S2(=O)=O)N1CCCCCC1 | . | . | . | . | -
SMILES | PLK1 PBD inh | TSHR antagonist | PTAP TSG101 blk | uPA generation | VDR inh
COc1ccc(NC(=O)c2oc3ccc(S(=O)(=O)N(C)C4CCCCC4)cc3c2C)cc1Cl | . | . | . | . | -
COc1ccc(C(=O)CN2C(=O)N(c3ccc(C(C)=O)cc3)S(=O)(=O)c3ccccc32)cc1 | . | . | . | . | -
COc1cccc(NC(=O)CSC(N)=O)c1 | - | - | - | - | 22µM
CC(C)c1ccc(CNc2nnnn2C)cc1 | - | - | - | - | -
COc1ccc(N2CC(NC(=O)Cc3cccs3)CC2=O)cc1 (centres undefined) | . | . | . | . | -
CCCCNS(=O)(=O)c1cccc(NC(=O)[C@H]2C[C@H](O)[C@@H](CO)O2)c1 | - | . | . | . | .
CCn1c2ccccc2c2cc(NC(=O)c3coc(=O)c(Br)c3)ccc21 | . | - | . | . | .
Cc1ccc(-c2csc3ncnc(Nc4ccc(N5CCOCC5)cc4)c23)cc1 | 27µM | - | - | - | -
S=C(NCc1ccccc1)N1CCn2cccc2C1c1cccnc1 (centres undefined) | - | - | - | - | -
COc1ccc(OC)c(/C=N/Nc2nncn2/N=C/c2cc(OC)ccc2OC)c1 | - | - | - | 10µM | -
Cc1nc2c3cc(F)ccc3n(Cc3ccccc3F)c2s1 | ? | - | - | - | 50.1µM
COc1ccccc1NC(=O)NC1(C(=O)N2CCCCC2)CCCCC1 | - | -74.6 | - | - | -
Cc1c(Cc2ccc3c(c2)OCO3)sc(NC(=O)c2ccc3ccccc3c2)c1C(N)=O | 13µM | - | - | - | -
COC(=O)c1c(NC(=O)Cc2ccccc2)sc2c1C(C(=O)OC)CC2 (centres undefined) | 16.8µM | - | - | - | -
O=C(Nc1cccc(F)c1)C1CC(=O)N(c2ccc(Br)cc2)C1 (centres undefined) | 29.9µM | - | - | - | -
O=C(Cc1c[nH]c2ccccc12)NCc1ccc(Cl)cc1Cl | 29.9µM | - | - | - | -
COC(=O)C1Sc2[nH]c(=O)sc2C(c2ccc(Cl)cc2)C1C(=O)OC (centres undefined) | ? | - | - | - | -
Cn1c(=O)oc2cc(S(=O)(=O)N3CCCC(C(=O)N4CCN(c5cccc(Cl)c5)CC4)C3)ccc21 (centres undefined) | . | . | . | . | -
CCSc1ccccc1C(=O)n1nnc2ccccc21 | 5.62µM | . | - | . | 50.1µM
O=C(Nc1ccc(F)cc1)C(c1cc2ccccc2o1)N1CCN(c2cccc(C(F)(F)F)n2)CC1 (centres undefined) | - | . | . | . | .
O=C(NCCc1ccccc1Cl)c1ccc2c(c1)nc1n2CCCCC1 | . | . | . | . | -
CCn1cc(SCC(=O)NCC2CCCO2)c2ccccc21 (centres undefined) | 7.52µM | - | - | - | -
Cc1ccc(NC(=S)Nn2cnnc2)cc1 | 11µM | - | - | - | -
C(=C\c1ccccn1)/c1ccccn1 | ? | - | - | - | ?
Cc1ccsc1C1NC(=O)c2ccccc2N1 (centres undefined) | - | - | - | - | -
SMILES | PLK1 PBD inh | TSHR antagonist | PTAP TSG101 blk | uPA generation | VDR inh
O=C1NN(c2ccccc2)C(=O)/C1=C/c1ccc(-c2ccc(Cl)c(C(=O)O)c2)o1 | ? | - | - | - | ?
CC(=O)c1ccc(OCc2cc(C(=O)NC(C)CCn3cccn3)no2)cc1 (centres undefined) | - | - | - | - | -
C=CCN1C(=O)/C(=C\c2ccc(OC(=O)c3ccco3)c(OC)c2)SC1=S | - | - | - | - | -
CCN(Cc1ccncc1)S(=O)(=O)c1ccc(C(C)=O)cc1 | 18.9µM | - | - | - | ?
C[C@H](CO)N1C[C@H](C)[C@H](CN(C)Cc2ccncc2)Oc2ccc(NC(=O)Nc3ccc(C(F)(F)F)cc3)cc2CC1=O | - | - | - | ? | -
Cc1ccccc1OCC(=O)NN1CCN(C)CC1 | - | - | - | - | -
Cc1cc(C(=O)N/N=C/c2ccc([N+](=O)[O-])o2)c(C)o1 | - | - | - | 10µM | -
COc1ccccc1NS(=O)(=O)c1cc(NC(=O)Nc2ccccc2)ccc1N1CCCCC1 | ? | - | - | - | -
